These results are taken from PubChem BioAssay AID651582 (Sanford-Burnham Center for Chemical Genomics, 2012).

Hit rate of the full screen: of about 230,000 compounds, about 1,500 (0.65%) were called active.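 The calls were made as follows: active = pattern-corrected inhibition of lipid staining of at least 50% with the nuclear-stain viability signal not falling by more than 50%; inactive = the rest, inconclusive results apart.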 Many of the other results were omitted from the sample, so actives are more common in it than they were.

This assay can be described thus: inhibitors of triacylglycerol accumulation, primary screen, cell-based, uHTS, fluorescence, H9c2 (AID 651582).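 As to inhibition: 0% = DMSO wells and 100% = triacsin C control wells.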 The settings on record: H9c2 cells, Nile Red lipid (TAG) fluorescence, at 12.5 µM, cells loaded with 200 µM oleic acid; DAPI nuclei signal change (viability), lower = more cytotoxic: measured here: DAPI nuclei count viability; inhibition: stronger effect = higher value.
As for `N#Cc1ccc(-c2ccc3nccn3c2)cc1`, the DAPI nuclei signal change (viability), lower = more cytotoxic was 18.4% and the inhibition is -21.5% (inactive).

`CN(C)C(=S)N=c1ssc(=S)n1Cc1ccco1`: the DAPI nuclei signal change (viability), lower = more cytotoxic was -24% and the inhibition was 51% (active).

Turning to `CCCNC(=O)C1(C)CCN(C(=O)c2ccc(F)cc2Cl)C1` (stereo unspecified), the DAPI nuclei signal change (viability), lower = more cytotoxic is 8.17% and the inhibition is 2.28% (inactive).

Consider `CN1CCn2cnc(C(=O)NCC(=O)OC(C)(C)C)c2C1=O`, for which the DAPI nuclei signal change (viability), lower = more cytotoxic is -1.68% and the inhibition is -2.56% (inactive).

Turning to `O=C(NCc1nnnn1-c1ccc(Cl)cc1)c1ccc2c(c1)OCO2`, the DAPI nuclei signal change (viability), lower = more cytotoxic was 1.1% and the inhibition is -6.02% (inactive).

As for `COC(=O)c1ccc(CN2CCCC(C(=O)Nc3cccc(-n4cnnn4)c3)C2)cc1` (stereo unspecified), the DAPI nuclei signal change (viability), lower = more cytotoxic is 3.39% and the inhibition is -0.9% (inactive).

`COc1ccc(CCNC(=O)CCCCn2c(=O)[nH]c3ccccc3c2=O)cc1OC`: the DAPI nuclei signal change (viability), lower = more cytotoxic was -8.64% and the inhibition was 21.8% (inactive).

Turning to `O=CNc1cc(-c2ccc(C(=O)N3CCOCC3)cc2)cn2c(-c3ccc(F)cc3)cnc12`, the DAPI nuclei signal change (viability), lower = more cytotoxic was -10.1% and the inhibition is 16.1% (inactive).

In the case of `O=C(Nc1ccccc1Cl)Nc1cccc2cccnc12`, the DAPI nuclei signal change (viability), lower = more cytotoxic is 2.86% and the inhibition was 20.5% (inactive).

`Cc1ccc(S(=O)(=O)N2CCN(C(=O)c3cc(S(=O)(=O)N4CCOCC4)ccc3F)CC2)cc1`: the DAPI nuclei signal change (viability), lower = more cytotoxic was -10.8% and the inhibition is 2.68% (inactive).

As to `Cc1cc(C)cc(NC(=O)NCc2ccccn2)c1`, the DAPI nuclei signal change (viability), lower = more cytotoxic is 7.71% and the inhibition is -29.5% (inactive).

With `COc1ccc(/C=C2/CCCc3ccccc3C2=O)cc1`, the DAPI nuclei signal change (viability), lower = more cytotoxic stood at -45.7% and the inhibition was 59.8% (active).

Take `C=CCNC(=S)N/N=C/c1ccc(C)s1`: the DAPI nuclei signal change (viability), lower = more cytotoxic was -18.5% and the inhibition is 56% (active).

As for `O=C(CCl)NNc1nc(-c2ccccc2)c2cc(Cl)ccc2n1`, the DAPI nuclei signal change (viability), lower = more cytotoxic was -5.54% and the inhibition was 4.04% (inactive).

For the compound `Cc1c(C(=O)NNC(=O)c2ccncc2)oc2ccccc12`, the DAPI nuclei signal change (viability), lower = more cytotoxic is -11% and the inhibition was 8.91% (inactive).

On to `Cc1ccc(-c2nc3ccccc3[nH]2)cc1NC(=O)c1sc2ccccc2c1Cl`, for which the DAPI nuclei signal change (viability), lower = more cytotoxic was 17.5% and the inhibition is 58.3% (active).

With `CC[C@]1(c2ccccc2OC)C(=O)N(C(=O)OC)N1C(=O)OC`, the DAPI nuclei signal change (viability), lower = more cytotoxic was 11% and the inhibition was -4.89% (inactive).

With `O=C(CSc1n[nH]c(=O)n1-c1ccccc1)Nc1ccccc1C(F)(F)F`, the DAPI nuclei signal change (viability), lower = more cytotoxic is 4.07% and the inhibition was 6.49% (inactive).

In the case of `C=CCn1c(SCc2c(C)noc2C)nc2sc3c(c2c1=O)CCC(C)C3` (stereo unspecified), the DAPI nuclei signal change (viability), lower = more cytotoxic is -30.5% and the inhibition is 85.1% (active).

For `O=C1OCC2=C1C(c1ccc(Cl)cc1)c1cc3c(cc1O2)OCO3` (stereo unspecified), the DAPI nuclei signal change (viability), lower = more cytotoxic was determined as 6.8% and the inhibition was 11% (inactive).

For `C=CCn1c(SCC(=O)NCC2CCCO2)nc2sc(C)c(C)c2c1=O` (stereo unspecified), the DAPI nuclei signal change (viability), lower = more cytotoxic was 4.45% and the inhibition is -8.48% (inactive).

On to `COc1cc(C(O)c2nc(-c3cnn(C)c3)cs2)ccc1F` (stereo unspecified), for which the DAPI nuclei signal change (viability), lower = more cytotoxic is -5.42% and the inhibition is -0.779% (inactive).

Turning to `CCN1C[C@@H]2[C@@H]3C(=O)N(Cc4ccccc4)C(=O)[C@@H]3[C@](C)(C1=O)N2C(=O)c1ccc(C(C)(C)C)cc1`, the DAPI nuclei signal change (viability), lower = more cytotoxic was -6.19% and the inhibition is 19.2% (inactive).

With `CCCn1nnc2sc3c(c2c1=O)CCC(C)C3` (stereo unspecified), the DAPI nuclei signal change (viability), lower = more cytotoxic was 3.37% and the inhibition was 0.861% (inactive).

As to `COc1ccc(-c2sc3ccc(OC)cc3c2C#Cc2ccccn2)cc1`, the DAPI nuclei signal change (viability), lower = more cytotoxic is 5.72% and the inhibition was 13.1% (inactive).

Take `CC(=O)NCc1ccc(-c2csc(NC(=O)CCCc3nc4ccccc4c(=O)[nH]3)n2)cc1`: the DAPI nuclei signal change (viability), lower = more cytotoxic is 0.981% and the inhibition is 12% (inactive).

Take `COC(C[C@H](O)CC(=O)COCc1ccccc1)OC`: the DAPI nuclei signal change (viability), lower = more cytotoxic is -39.1% and the inhibition is 53.8% (active).

In the case of `O=C(NCCN1CCOCC1)c1cc(-c2cccs2)nc2ccccc12`, the DAPI nuclei signal change (viability), lower = more cytotoxic worked out at 34.9% and the inhibition was 13.5% (inactive).

With `Cc1ccc(/C=N/NC(=S)NC2CCCCC2)o1`, the DAPI nuclei signal change (viability), lower = more cytotoxic was -2.44% and the inhibition is 15.8% (inactive).

Regarding `CCN(CC)CCC(c1cc(OC)c(OC)c(OC)c1)c1c(OC)cc(OC)c2c(-c3ccccc3)cc(=O)oc12` (stereo unspecified), the DAPI nuclei signal change (viability), lower = more cytotoxic is -19.6% and the inhibition was 30.8% (inactive).

As for `O=C1c2ccccc2C(=O)c2c1cccc2N1CCN(Cc2ccccc2)CC1`, the DAPI nuclei signal change (viability), lower = more cytotoxic amounted to 4.09% and the inhibition was 114% (active).

With `CCN(CC)CCC(c1ccc2c(c1)OCO2)c1c(OC)cc(OC)c2c(-c3ccccc3)cc(=O)oc12` (stereo unspecified), the DAPI nuclei signal change (viability), lower = more cytotoxic is -32.4% and the inhibition is 57.5% (active).

On to `CN(C)S(=O)(=O)c1cccc(NC(=O)COc2ccc3ccccc3c2)c1`, for which the DAPI nuclei signal change (viability), lower = more cytotoxic is -8.57% and the inhibition was -14% (inactive).

Take `CCOC(=O)/C=c1\s/c(=C\c2ccccc2OC)c(=O)n1CC(=O)N1CCOCC1`: the DAPI nuclei signal change (viability), lower = more cytotoxic amounted to -2.84% and the inhibition is 8.35% (inactive).

For the compound `CN(/N=C/c1ccccc1)C(=S)c1ccccc1`, the DAPI nuclei signal change (viability), lower = more cytotoxic is -19.1% and the inhibition is 63.6% (active).

`CCN(CC)CCN(C(=O)c1ccc2c(c1)CCCC2)c1nc2c(OC)cccc2s1`: the DAPI nuclei signal change (viability), lower = more cytotoxic is 40% and the inhibition is -1.62% (inactive).

As to `CN(O)C(=S)c1ccccc1`, the DAPI nuclei signal change (viability), lower = more cytotoxic amounted to -65.1% and the inhibition is 90.7% (inactive).

Consider `COc1ccc(Nc2ccc3ccccc3c2)cc1`, for which the DAPI nuclei signal change (viability), lower = more cytotoxic turned out to be 8.55% and the inhibition is 8.64% (inactive).

Take `CC1CN(Cc2ccco2)C(=S)N(c2ccccc2)C1=O` (stereo unspecified): the DAPI nuclei signal change (viability), lower = more cytotoxic was -1.49% and the inhibition is -14.4% (inactive).

`CN1CCC(N(C)S(=O)(=O)c2ccc(NC(=O)c3cccc(C#N)c3)cc2)CC1`: the DAPI nuclei signal change (viability), lower = more cytotoxic was found to be -3.7% and the inhibition is 15.9% (inactive).

For the compound `Cc1nc2ccccn2c(=O)c1NC(=O)c1ccc(Br)o1`, the DAPI nuclei signal change (viability), lower = more cytotoxic was 4.97% and the inhibition is 4.01% (inactive).

Take `COc1ccc(Cc2nnc(N/N=C/c3ccccc3O)[nH]c2=O)cc1OC`: the DAPI nuclei signal change (viability), lower = more cytotoxic is -27% and the inhibition is 50.4% (active).

On to `COc1ccc(NC(=O)CSc2nnc(C3CC3)n2C)cc1S(=O)(=O)N1CCCCC1`, for which the DAPI nuclei signal change (viability), lower = more cytotoxic was 9.15% and the inhibition was -10.9% (inactive).

As for `CN(C)C(=O)c1cccc(-c2cnc3c(NC=O)cc(-c4ccc(C(=O)N5CCOCC5)cc4)cn23)c1`, the DAPI nuclei signal change (viability), lower = more cytotoxic is -40.1% and the inhibition is 52.5% (active).

For `CC(=O)Nc1cccc(-c2ccnc3c2CC(C)(C(=O)NCc2ccco2)O3)c1` (stereo unspecified), the DAPI nuclei signal change (viability), lower = more cytotoxic was -40.5% and the inhibition was 43.4% (inactive).

As for `CC(=O)CC(CC(=O)NC1CCCCC1)c1ccccc1` (stereo unspecified), the DAPI nuclei signal change (viability), lower = more cytotoxic is 1.1% and the inhibition is 2.67% (inactive).

For the compound `CC(C)C(=O)N1CCN(c2nc(-c3ccccc3)c3c(c2C#N)CC(C)(C)OC3)CC1`, the DAPI nuclei signal change (viability), lower = more cytotoxic was 5.61% and the inhibition was 6.61% (inactive).

Regarding `CC(C)(C)OC(=O)C[C@@H]1C/C=C\C[C@@H](CC(=O)N(CCO)Cc2ccccc2)C(=O)N[C@H](Cc2ccccc2)COC1=O`, the DAPI nuclei signal change (viability), lower = more cytotoxic is -3.76% and the inhibition was 9.88% (inactive).
